In PubChem BioAssay:
Active and inactive are the calls of the source.

Tests used:
[1] = binders of probe aFSTL3 on microarray, primary screen, stem cell growth factor project, biochemical, small-molecule microarray, fluorescence 635/667 (AID 1064); settings: higher = more signal;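 also: measures binding of the biotinylated anti-FSTL3 antibody to printed compounds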
[2] = binders from COS7 lysate, DM2A8 probe, primary screen, torsin A project, cell lysate, small-molecule microarray, fluorescence 635/667 (AID 1065); settings: higher = more signal, COS7 lysate expressing mutant human TOR1A
[3] = binders of probe aFGF2 on microarray, primary screen, stem cell growth factor project, biochemical, small-molecule microarray, fluorescence 635/667 (AID 1067); settings: higher = more signal;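 also: measures binding of biotinylated aFGF2 protein to printed compounds on slides; z-score merges feature fluorescence and signal-to-noise across triplicate slides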
[4] = binders of probe aFGF10 on microarray, primary screen, stem cell growth factor project, biochemical, small-molecule microarray, fluorescence 635/667 (AID 1071); settings: higher = more signal;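 also: score merges 667 nm spot intensity and signal to noise from triplicate slides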
[5] = biological target: Neurogenic locus notch homolog protein 2 (Homo sapiens) (UniProt Q04721); test: Notch2 binders on small-molecule microarrays, primary screen, biochemical, small-molecule microarray, 635 nm fluorescence, stem cell growth factors (AID 1073); settings: Notch2 binding, higher = more signal
[6] = biological target: Pro-neuregulin-1, membrane-bound isoform (Homo sapiens) (UniProt Q02297); test: NRG1 binders on small-molecule microarrays, primary screen, psychiatric disease protein project, biochemical, small-molecule microarray, fluorescence 635/667 (AID 1075); settings: NRG1 binding, 635 nm fluorescence, higher = more signal;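 also: score combines 667 nm spot fluorescence with signal to noise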
[7] = tested on: Neuregulin-1 EGF-like domain; test: binders of neuregulin-1 EGF-like domain, primary screen, biochemical, small-molecule microarray, 635 nm fluorescence (AID 1081); settings: small-molecule microarray binding, higher = more signal;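 also: binding of the protein to compounds printed on small-molecule microarray slides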
[8] = FRG1 promoter luciferase signal modulators, primary screen, FRG1 inhibition for FSHD, cell-based, C2C12 myotubes, firefly/Renilla luciferase, luminescence (AID 1084); settings: higher = more signal, called active from +8 up or from −8 down
[9] = binders of probe aFST on microarray, primary screen, stem cell growth factor project, biochemical, small-molecule microarray, fluorescence 635/667 (AID 1086); settings: higher = more signal;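 also: score merges 667 nm fluorescence with signal-to-noise of each printed compound spot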
[10] = binders of probe aHhip on microarray, primary screen, stem cell growth factor project, biochemical, small-molecule microarray, fluorescence 635/667 (AID 1087); settings: higher = more signal;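 also: score merges spot fluorescence at 667nm with spot signal to noise ratio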
[11] = tested on: PRMT1 (protein arginine N-methyltransferase 1); test: PRMT1 binders on small-molecule microarrays, primary screen, biochemical, small-molecule microarray, 635 nm fluorescence (AID 1088); settings: small-molecule microarray binding, higher = more signal;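 also: binding of Prmt1 protein to compounds spotted on small-molecule microarray slides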
[12] = yeast growth modulation, basal conditions, primary screen, YJM789 clinical isolate, OD600, 24 h (AID 1089);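 also: growth of clinical yeast isolate S. cerevisiae YJM 789 seeded 1000 cells per well; test concentration not given here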; settings: S. cerevisiae YJM789 growth, higher = more signal, called active from +8 up or from −8 down
[13] = fission yeast growth modulation, primary screen, strain 972, OD600, 24 h, no modulator (AID 1090);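 also: basal condition with compound alone and no growth modifier present; test concentration not given here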; settings: S. pombe 972 growth, higher = more signal, called active from +8 up or from −8 down
[14] = S. cerevisiae growth modulation with rapamycin, primary screen, strain BY4716, OD600, 96 h (AID 1091); settings: higher = more signal, called active from +8 up or from −8 down; also: test concentration not given here
[15] = biological target: Torsin-1A-interacting protein 2 (Homo sapiens) (UniProt Q8NFQ8); test: LULL1 binders on small-molecule microarray, primary screen, cell lysate, human LULL1 lysate, 635/667 nm fluorescence (AID 1092); settings: hLULL1 lysate binding, 635 nm fluorescence, higher = more signal;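 also: probe is lysate of COS7 cells overexpressing human LULL1; score merges per-feature 667 nm fluorescence with signal-to-noise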
[16] = E. coli growth modulation, two-sided OD650, primary screen, E. coli filamentation project, strain DRC41, 24 h (AID 1093); settings: OD650, 24 h, higher = more signal, called active from +8 up or from −8 down;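 also: MC1000 strain lacking acrAB efflux and sulA so SOS filamentation is blocked; test concentration not given here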
[17] = small-molecule microarray binders of probe aLefty2, primary screen, biochemical, biotinylated probe, 635/667 nm fluorescence (AID 1094); settings: higher = more signal;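 also: score merges spot fluorescence near 667 nm with spot signal-to-noise ratio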
[18] = tested on: Noggin (protein binding on small-molecule microarray); test: Noggin binders on small-molecule microarray, primary screen, biochemical, 635/667 nm fluorescence (AID 1095); settings: 635 nm fluorescence, higher = more signal;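 also: score merges 667 nm feature fluorescence with signal to noise over triplicate slides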
[19] = biological target: Neurogenic locus notch homolog protein 3 (Homo sapiens) (UniProt Q9UM47); test: NOTCH3 binders on small-molecule microarray, primary screen, biochemical, 635/667 nm fluorescence (AID 1096); settings: NOTCH3 binding, 635 nm fluorescence, higher = more signal
[20] = small-molecule microarray binders of probe aEGFR, primary screen, biochemical, biotinylated probe, 635/667 nm fluorescence (AID 1097); settings: higher = more signal;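 also: probe is a biotinylated anti-EGFR antibody binding compounds printed on slides; score combines fluorescence near 667 nm and signal to noise of each spot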

Neurogenic locus notch homolog protein 2 (Homo sapiens), sequence (Q04721 whole entry, looked up, canonical isoform): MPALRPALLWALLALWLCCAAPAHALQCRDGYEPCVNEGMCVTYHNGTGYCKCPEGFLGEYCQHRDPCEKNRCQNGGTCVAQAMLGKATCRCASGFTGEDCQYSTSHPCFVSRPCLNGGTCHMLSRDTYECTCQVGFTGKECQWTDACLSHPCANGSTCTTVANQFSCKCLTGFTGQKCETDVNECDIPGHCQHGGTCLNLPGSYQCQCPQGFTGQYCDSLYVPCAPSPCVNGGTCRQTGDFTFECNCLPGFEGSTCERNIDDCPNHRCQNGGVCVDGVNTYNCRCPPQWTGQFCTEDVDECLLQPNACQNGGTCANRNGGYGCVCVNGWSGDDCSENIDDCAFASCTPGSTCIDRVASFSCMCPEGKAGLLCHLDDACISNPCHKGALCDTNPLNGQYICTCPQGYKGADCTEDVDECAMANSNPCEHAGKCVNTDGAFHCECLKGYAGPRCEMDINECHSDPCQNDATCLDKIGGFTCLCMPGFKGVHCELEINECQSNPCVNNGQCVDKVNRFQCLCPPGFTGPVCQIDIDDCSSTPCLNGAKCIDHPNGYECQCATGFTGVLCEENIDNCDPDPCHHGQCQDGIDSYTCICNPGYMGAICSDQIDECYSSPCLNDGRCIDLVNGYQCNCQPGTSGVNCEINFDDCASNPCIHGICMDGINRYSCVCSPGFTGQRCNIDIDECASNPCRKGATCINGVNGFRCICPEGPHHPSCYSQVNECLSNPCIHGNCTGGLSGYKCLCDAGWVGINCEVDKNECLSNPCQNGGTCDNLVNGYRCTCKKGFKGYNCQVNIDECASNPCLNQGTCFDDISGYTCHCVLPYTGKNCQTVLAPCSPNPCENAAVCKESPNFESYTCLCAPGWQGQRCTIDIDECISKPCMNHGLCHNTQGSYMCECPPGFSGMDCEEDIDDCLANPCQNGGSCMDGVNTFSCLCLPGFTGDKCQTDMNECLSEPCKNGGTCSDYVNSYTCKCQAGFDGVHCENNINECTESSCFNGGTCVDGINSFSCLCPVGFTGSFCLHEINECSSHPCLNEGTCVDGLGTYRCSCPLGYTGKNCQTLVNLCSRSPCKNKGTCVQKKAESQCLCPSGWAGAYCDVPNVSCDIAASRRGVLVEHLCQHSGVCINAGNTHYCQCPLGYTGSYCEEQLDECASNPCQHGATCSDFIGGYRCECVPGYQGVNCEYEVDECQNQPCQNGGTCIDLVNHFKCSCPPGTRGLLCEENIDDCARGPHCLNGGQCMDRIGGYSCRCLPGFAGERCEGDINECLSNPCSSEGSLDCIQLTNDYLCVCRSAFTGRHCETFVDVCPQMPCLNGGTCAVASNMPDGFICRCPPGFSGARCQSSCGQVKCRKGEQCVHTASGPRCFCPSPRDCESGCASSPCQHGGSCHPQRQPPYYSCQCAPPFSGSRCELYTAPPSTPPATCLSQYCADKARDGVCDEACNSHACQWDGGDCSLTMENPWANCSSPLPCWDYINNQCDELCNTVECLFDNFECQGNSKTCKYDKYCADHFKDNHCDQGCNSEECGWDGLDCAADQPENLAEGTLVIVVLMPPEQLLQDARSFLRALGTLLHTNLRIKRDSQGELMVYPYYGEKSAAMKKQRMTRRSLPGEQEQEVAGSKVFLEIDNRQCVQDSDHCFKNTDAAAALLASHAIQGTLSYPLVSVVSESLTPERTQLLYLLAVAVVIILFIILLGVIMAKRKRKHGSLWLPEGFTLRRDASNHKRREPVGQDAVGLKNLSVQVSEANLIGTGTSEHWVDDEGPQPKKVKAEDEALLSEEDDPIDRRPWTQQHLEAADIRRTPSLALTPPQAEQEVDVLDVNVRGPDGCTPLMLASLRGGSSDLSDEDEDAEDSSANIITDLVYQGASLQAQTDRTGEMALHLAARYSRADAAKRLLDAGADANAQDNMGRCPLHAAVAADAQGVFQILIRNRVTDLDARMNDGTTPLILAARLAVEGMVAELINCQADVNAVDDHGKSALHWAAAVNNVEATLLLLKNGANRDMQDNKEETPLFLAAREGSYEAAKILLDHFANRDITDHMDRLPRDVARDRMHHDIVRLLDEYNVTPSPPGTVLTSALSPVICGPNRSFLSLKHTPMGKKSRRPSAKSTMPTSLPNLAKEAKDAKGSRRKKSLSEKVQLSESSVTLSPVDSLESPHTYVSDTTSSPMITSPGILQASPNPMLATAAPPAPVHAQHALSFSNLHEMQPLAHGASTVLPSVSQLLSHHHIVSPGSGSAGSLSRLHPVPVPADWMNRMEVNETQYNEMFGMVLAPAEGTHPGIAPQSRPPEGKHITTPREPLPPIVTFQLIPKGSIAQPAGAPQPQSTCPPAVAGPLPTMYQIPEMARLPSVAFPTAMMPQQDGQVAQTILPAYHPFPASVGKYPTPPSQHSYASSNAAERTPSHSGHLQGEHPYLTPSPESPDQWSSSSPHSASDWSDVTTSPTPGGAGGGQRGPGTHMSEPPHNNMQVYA
Pro-neuregulin-1, membrane-bound isoform (Homo sapiens), sequence (Q02297 whole entry, looked up, the tested form may be a part, canonical isoform): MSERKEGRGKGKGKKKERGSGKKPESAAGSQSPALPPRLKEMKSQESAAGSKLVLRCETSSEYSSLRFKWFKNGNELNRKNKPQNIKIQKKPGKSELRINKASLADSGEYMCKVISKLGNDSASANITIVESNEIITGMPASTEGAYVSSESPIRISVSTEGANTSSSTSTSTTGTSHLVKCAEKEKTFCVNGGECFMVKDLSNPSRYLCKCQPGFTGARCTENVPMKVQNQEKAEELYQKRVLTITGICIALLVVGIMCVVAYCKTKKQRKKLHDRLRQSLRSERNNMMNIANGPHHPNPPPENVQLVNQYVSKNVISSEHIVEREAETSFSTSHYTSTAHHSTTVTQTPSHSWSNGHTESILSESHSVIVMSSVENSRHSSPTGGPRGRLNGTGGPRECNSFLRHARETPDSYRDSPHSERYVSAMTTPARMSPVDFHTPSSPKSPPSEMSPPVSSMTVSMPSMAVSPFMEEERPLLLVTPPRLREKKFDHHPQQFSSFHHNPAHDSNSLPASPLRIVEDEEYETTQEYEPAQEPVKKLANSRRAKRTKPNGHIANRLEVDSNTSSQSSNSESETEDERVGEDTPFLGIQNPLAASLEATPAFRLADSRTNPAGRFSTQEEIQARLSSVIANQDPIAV
Torsin-1A-interacting protein 2 (Homo sapiens), sequence (Q8NFQ8 whole entry, looked up): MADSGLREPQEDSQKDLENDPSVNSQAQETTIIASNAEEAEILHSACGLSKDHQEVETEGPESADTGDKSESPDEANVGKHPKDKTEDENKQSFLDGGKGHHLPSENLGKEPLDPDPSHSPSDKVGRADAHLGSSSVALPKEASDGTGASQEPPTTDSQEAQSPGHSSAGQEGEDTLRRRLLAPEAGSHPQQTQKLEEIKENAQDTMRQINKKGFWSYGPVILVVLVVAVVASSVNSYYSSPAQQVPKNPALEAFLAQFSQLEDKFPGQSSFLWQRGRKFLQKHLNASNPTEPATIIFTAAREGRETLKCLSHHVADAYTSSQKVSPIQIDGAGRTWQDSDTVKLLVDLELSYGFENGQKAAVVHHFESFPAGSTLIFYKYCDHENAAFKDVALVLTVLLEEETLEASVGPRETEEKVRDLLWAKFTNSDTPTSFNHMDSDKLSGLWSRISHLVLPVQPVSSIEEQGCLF

Row | SMILES | composite z-score [1] | composite z-score [2] | composite z-score [3] | composite z-score [4] | composite z-score [5] | composite z-score [6] | composite z-score [7] | z-score [8] | composite z-score [9] | composite z-score [10] | composite z-score [11] | z-score [12] | z-score [13] | z-score [14] | composite z-score [15] | z-score [16] | composite z-score [17] | composite z-score [18] | composite z-score [19] | composite z-score [20]
1 | COc1ccc([Si](C)(C)[C@@H]2[C@@H](CCO)O[C@]3(C(=O)N(Cc4cccc(N5C(=O)COc6ccccc65)c4)c4ccccc43)[C@H]2C)cc1 | 0.0857 | -0.183 | -0.072 | 0.492 | 0.0822 | 1.18 | 0.818 | -1.22 (inactive) | -0.287 | -0.164 | 0.896 | 3.01 (inactive) | 1.09 (inactive) | 36.8 (active) | 1.61 | 0.685 (inactive) | -0.124 | -0.142 | 0.528 | -0.0864
2 | C[C@H]1ON(c2ccccc2)[C@@H](c2ccccc2)[C@@H]1C(=O)N1C(=O)OC[C@@H]1c1ccccc1 | -0.331 | -0.111 | -0.019 | 0.602 | 0.527 | 0.211 | 0.656 | 0.84 (inactive) | 0.0477 | -0.374 | 0.648 | 0.386 (inactive) | -0.0839 (inactive) | -0.299 (inactive) | 0.352 | -0.0337 (inactive) | -0.159 | 0.743 | 0.848 | -0.0409
3 | COc1cc(C(O)C2C=CC3C(=O)NC(=O)C3N2Nc2ccc(Cl)cc2Cl)cc(OC)c1OC (stereo not given) | 0.223 | -1.1 | 0.0461 | 0.476 | 1.63 | 1.72 | 1.21 | 1.15 (inactive) | 1.7 | 0.203 | 1.18 | -12.3 (active) | -1.57 (inactive) | 0.27 (inactive) | 3.27 | -0.66 (inactive) | 0.162 | 0.049 | 1.09 | 0.114
4 | CCOC(=O)C[C@H]1[C@H](OC(=O)c2ccccc2-c2ccccc2)[C@@H](NC(=O)c2ccccc2)c2cc(OCCCO)ccc2N1C(=O)Cc1ccc(OC)cc1 | -0.205 | -0.0688 | -0.0569 | 0.149 | 0.585 | -0.323 | -0.191 | 0.57 (inactive) | -0.0579 | -0.204 | -0.175 | -0.211 (inactive) | -0.0183 (inactive) | 0.452 (inactive) | 0.601 | -0.922 (inactive) | -0.0963 | -0.0496 | -0.196 | -0.108
5 | CC(C)CN1C(=O)[C@@]2(Cc3ccccc31)c1ccccc1C(=O)N(Cc1ccccc1)[C@H]2c1ccc(CO)cc1 | 0.849 | -0.675 | -0.148 | -0.0466 | -0.713 | -0.544 | -0.152 | -0.314 (inactive) | -0.759 | -0.261 | -0.594 | -0.0832 (inactive) | -0.519 (inactive) | -1.46 (inactive) | 0.771 | -0.336 (inactive) | -0.131 | -0.34 | -0.395 | -0.348
6 | COCCCNC(=O)[C@@]1(C)c2ccccc2C(=O)N(c2ccc(C)cn2)[C@H]1c1ccc(CO)cc1 | -0.722 | -0.331 | -0.308 | -1.12 | -1.15 | 0.906 | 0.632 | 0.811 (inactive) | -0.892 | -0.439 | 0.194 | -0.435 (inactive) | -0.473 (inactive) | -1.67 (inactive) | 3.55 | 0.288 (inactive) | -0.428 | -0.978 | -0.99 | -0.427
7 | COC(=O)[C@]1(Cc2ccccc2CN=[N+]=[N-])N=C(c2ccc(OCCCO)cc2)O[C@@H]1c1ccccc1 | 0.774 | -0.556 | -0.137 | -1.27 | -1.24 | 0.4 | -0.45 | -2.44 (inactive) | -0.0581 | -0.174 | -0.985 | 0.697 (inactive) | -1.55 (inactive) | 35.3 (active) | 0.475 | 0.437 (inactive) | 0.17 | -0.586 | -0.601 | -0.257
8 | CC1=C2[C@@H](CCc3ccccc3)OB(O)C[C@@H]2[C@@H]2C(=O)C=CC(=O)[C@@H]2C1 | -0.741 | 0.654 | -0.0887 | 1.13 | 1.38 | 0.51 | 0.976 | -1.57 (inactive) | 0.32 | -0.16 | 1.31 | -0.689 (inactive) | -15.6 (active) | -0.679 (inactive) | 0.775 | -0.315 (inactive) | 0.0037 | 0.642 | 1.1 | 0.0484
9 | CCCc1cc2c(n1Cc1ccc(OC)cc1)C(C)C1CN(C(=O)c3ccccc3)C(C)(C(=O)OC)C21 (stereo not given) | 1.24 | 0.575 | 0.354 | 0.345 | 1.59 | 1.81 | 1.2 | -0.0832 (inactive) | 1.14 | -0.127 | 1.34 | 0.461 (inactive) | 0.815 (inactive) | 1.64 (inactive) | 3.37 | -1.21 (inactive) | 0.8 | -0.758 | 1.05 | 0.389
10 | COC(=O)[C@@]1(Cc2ccc(OC)cc2)[C@H]2c3cc(C(=O)N4CCCC4)n(CCF)c3C[C@H]2CN1C(=O)c1ccccc1 | 3.09 | -0.334 | 0.972 | 1.44 | 1.66 | 2.27 | 1.43 | 1.37 (inactive) | 3.23 | 3 | 0.669 | 0.366 (inactive) | 1.13 (inactive) | 0.4 (inactive) | 3.56 | -1.09 (inactive) | 1.64 | -0.183 | 1.12 | 1.37
